Screening results: PubChem, several laboratories
CYP2C19 inhib = blockers of cytochrome P450 2C19 activity – biochemical, luminescence, ADME assay, primary screen; hit rate 21% among 96,000; inhibition, % at 5 µM; P33261; CYP2C19 Supersomes, luciferin-H EGE luminescence, 30 min; AID 778, 2007;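 active = CYP2C19 inhibition above a set limit at 5 µM in the primary screen, cut at about 50% in these data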;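 note: plate controls were negative control wells for no effect and 2.5 mM tranylcypromine positive control for full effect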
Target sequence (P33261 whole entry, looked up): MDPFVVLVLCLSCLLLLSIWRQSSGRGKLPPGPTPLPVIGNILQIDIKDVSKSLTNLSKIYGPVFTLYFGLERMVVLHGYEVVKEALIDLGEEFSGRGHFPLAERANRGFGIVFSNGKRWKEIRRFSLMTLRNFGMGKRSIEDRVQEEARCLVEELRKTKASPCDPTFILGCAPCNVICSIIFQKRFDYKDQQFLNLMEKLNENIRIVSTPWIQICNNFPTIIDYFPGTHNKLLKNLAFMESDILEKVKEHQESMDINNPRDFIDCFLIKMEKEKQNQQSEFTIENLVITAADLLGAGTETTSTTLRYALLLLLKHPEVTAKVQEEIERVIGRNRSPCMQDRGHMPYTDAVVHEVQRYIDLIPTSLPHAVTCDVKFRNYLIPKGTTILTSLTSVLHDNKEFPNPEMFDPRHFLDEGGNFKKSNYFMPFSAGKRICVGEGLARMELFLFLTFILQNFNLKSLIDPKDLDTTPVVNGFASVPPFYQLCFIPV
sEH activator = soluble epoxide hydrolase activators, primary screen, biochemical, human sEH; Bifunctional epoxide hydrolase 2 (Homo sapiens), P34913; purified human sEH enzymatic activity, activator screen; activation, % at 2 µM; hit rate 0.04% among 91,000; in the data active = activation above about 37%
CYP2C9 inh = blockers of cytochrome P450 2C9 activity – biochemical, luminescence, ADME assay, primary screen; inhibition, % at 5 µM; hit rate 20% among 96,000; CYP2C9 Supersomes, luciferin-H conversion; P11712;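 active = blocking of liver enzyme CYP2C9 beyond about 50% at 5 µM, limit read from the data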
CYP2C9 act = human CYP2C9 activators, primary screen, biochemical, luminescence. Cytochrome P450 2C9 (Homo sapiens), P11712. recombinant CYP2C9, luciferin-H conversion; hits give high values; factor 1 = untreated enzyme, 0 = blocked. activation factor at 5 µM. hit rate 1.4% among 96,000;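 active = activation factor of 2 or more for CYP2C9 at a 5 µM dose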;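 note: 0 = sulfaphenazole-blocked wells and 1 = vehicle-only wells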
sEH inh = soluble epoxide hydrolase inhibitors, primary screen, biochemical, human sEH; Bifunctional epoxide hydrolase 2 (Homo sapiens), P34913; recombinant human sEH enzymatic activity assay; inhibition, % at 2 µM; hit rate 0.34% among 91,000; AID 707, 2007; in the data active = inhibition above about 80%
CYP2C19 activ = human CYP2C19 activators, primary screen, biochemical, luminescence; 96,000 tested, under 10 active; Cytochrome P450 2C19 (Homo sapiens), P33261; activation factor at 5 µM; recombinant CYP2C19, luciferin-H EGE luminescence; hits give high values; 0 = fully inhibited enzyme, 1 = untreated enzyme;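 active = activation factor of at least 2 at 5 µM in the primary screen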;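 note: 0 = wells with 2.5 mM tranylcypromine and 1 = vehicle-only wells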
An asterisk follows results filed as active; / = no result shown. In the library only some 27% were active in any assay of this set; here they are far more common.

SMILES	CYP2C19 inhib	sEH activator	CYP2C9 inh	CYP2C9 act	sEH inh	CYP2C19 activ
CCn1c(SCC(=O)c2c[nH]c3ccccc23)nnc1-c1cccs1	70*	0	14	0.9	6	0.3
COc1ccc(C(=O)OCC(=O)Nc2ccc(OC(F)F)cc2)c(OC)c1	28	12	17	0.8	-9	0.7
Cc1ccc(C2CC(c3ccccc3)n3ncnc3N2)cc1 (configuration not stated)	98*	/	65*	0.4	/	0
COc1cc(/C=N/NC(=O)c2c(-c3ccccc3)noc2C)ccc1O	52*	5	77*	0.2	-3	0.5
Cc1csc(NC(=O)c2ccc(C)c(S(=O)(=O)N3CCCCC3)c2)n1	14	-9	27	0.7	8	0.9
CN1C(=O)c2ccccc2N(C)C1c1cccs1 (configuration not stated)	9	-10	2	1	11	0.9
O=C(COC(=O)CCCN1C(=O)c2ccccc2C1=O)Nc1ncc(Cl)cc1Cl	54*	-3	57*	0.4	3	0.5
CCOC(=O)c1c(-n2c(C)cc(C=O)c2C)sc2c1CCCC2	18	4	61*	0.4	-2	0.8
CCC(c1nnnn1C(C)(C)CC)N(CCCO)Cc1cc2cccc(C)c2[nH]c1=O (configuration not stated)	71*	/	75*	0.3	/	0.3
CC1CCCC(C)N1CC(C)(C)NS(=O)(=O)c1ccc(Cl)cc1 (configuration not stated)	84*	6	17	0.8	-6	0.2
Cc1nn(C)c(C)c1NC(=O)CSc1nc(Cc2ccccc2)nc2c1cnn2-c1ccccc1	/	-7	/	/	9	/
COc1ccc(Cl)cc1C(=O)N(Cc1nc(-c2cccc(C)c2)no1)C(C)C	88*	/	30	0.7	/	0.1
COC(=O)c1c(NC(=O)c2nc3ncccn3n2)sc(C(=O)N(C)C)c1C	-10	/	-6	1.1	/	1.1
COc1cccc(-n2c(SC)nnc2-c2c[nH]c3ccccc23)c1	62*	8	34	0.7	-10	0.4
CC(=O)Nn1cc2c(c1-c1ccccc1)c(=O)n(C)c(=O)n2C	-5	-5	-11	1.1	4	1
CCOc1ccc(NC(=O)N2CCC(n3nnc4cc(C)ccc43)CC2)cc1	89*	-32	60*	0.4	34	0.1
O=C(O)c1ccccc1C(=O)N1CCN(c2cccc(Cl)c2)CC1	/	-2	/	/	2	/
Cc1cccc(-n2ncc3c(NCc4ccccn4)ncnc32)c1	22	-1	32	0.7	6	0.8
CC(/C=C/c1ccco1)=N/NC(=O)Cc1cccs1	2	0	12	0.9	2	1
O=C(c1nn2cccnc2c1Cl)N1CCN(c2ccccc2)CC1	/	-3	/	/	4	/
Cc1cccc2cc(C#N)c(NCCCn3ccnc3)nc12	98*	0	98*	0	0	0
CCOC(=O)C1=C(C)OC(N)=C(C#N)C1c1ccc(O)c(OC)c1 (configuration not stated)	49	-4	33	0.7	1	0.5
CCn1c(COc2ccc(Cl)cc2)nnc1SCc1ccc(C#N)cc1	76*	-15	76*	0.2	18	0.2
COc1ccc(NC(=S)N2CCN(C/C=C/c3ccccc3)CC2)cc1OC	9	-4	9	0.9	4	0.9
Cc1csc(NC(=O)C2CCCN2C(=O)Oc2ccccc2)n1 (configuration not stated)	12	/	6	0.9	/	0.9
SMILES	CYP2C19 inhib	sEH activator	CYP2C9 inh	CYP2C9 act	sEH inh	CYP2C19 activ
O=C(CSCc1cccc(Cl)c1)N1CCN(Cc2ccc3c(c2)OCO3)CC1	31	-18	16	0.8	17	0.7
O=C1CC(c2ccccc2)Cc2nc3nc(C(F)(F)F)nn3cc21 (configuration not stated)	49	13	62*	0.4	-13	0.5
CCOC(=O)c1c(-c2ccc(C)c(C)c2)csc1NC(=O)C1CC=CCC1C(=O)O (configuration not stated)	10	5	76*	0.2	-7	0.9
O=C(COC(=O)C1CC1)NCc1ccccc1Cl	70*	7	18	0.8	-4	0.3
Cc1cc(C)nc(SCCS(=O)(=O)Cc2ccccc2)n1	83*	-1	-24	1.2	-1	0.2
C=C(c1ccc(O)cc1)c1ccc(O)cc1	96*	-8	98*	0	5	0
CCNc1nc(NC(C)C)nc(Oc2ccc(OCCOc3ccccc3)nn2)n1	44	-14	42	0.6	13	0.6
Cn1c2c(c(=O)n(C)c1=O)C(NS(=O)(=O)c1ccc(Cl)cc1)(C(F)(F)F)C(=O)N2 (configuration not stated)	-2	-6	20	0.8	6	1
CCOC(=O)c1nnn(CC(=O)N2N=C(c3cccc4ccccc34)CC2c2ccccc2)c1C(=O)OCC (configuration not stated)	/	4	/	/	-2	/
CC(c1ccccc1)N1CC(C(=O)N2CCN(c3ccc(F)cc3)CC2)CC1=O (configuration not stated)	-5	0	-55	1.6	1	1.1
CCOC(=O)c1cc(CC)sc1NC(=O)COC	25	0	84*	0.2	-2	0.8
CCOC(=O)C1=C(Cn2ccc(C(F)(F)F)n2)NC(=O)NC1c1ccc2c(c1)OCO2 (configuration not stated)	72*	-3	65*	0.3	6	0.3
O=C(COC(=O)c1cccc(C(=O)OCC(=O)c2ccc(Br)cc2)n1)c1ccc(Br)cc1	-12	-2	-6	1.1	3	1.1
c1ccc(-c2cc(-c3nnc4n3N=C(c3ccc5ccccc5c3)CS4)[nH]n2)cc1	5	-7	49	0.5	7	1
CCC(=NCc1ccccc1)C1=C(O)C(C(=O)OC)C(C)(C)CC1=O (configuration not stated)	97*	-11	86*	0.1	12	0
CC1=CC(C)(C)N(C(=O)CN2C(=O)c3ccccc3C2=O)c2ccccc21	30	/	87*	0.1	/	0.7
COc1ccc(CC(=O)Nc2cccc(-c3csc(C)n3)c2)cc1	69*	3	60*	0.4	0	0.3
Cc1ccc(C2(C(F)(F)F)NC(=O)N3CCN=C3S2)cc1 (configuration not stated)	76*	-4	-4	1	3	0.2
CCC12CN(S(=O)(=O)c3ccc(C)cc3)CC(CC)(CN(S(=O)(=O)c3ccc(C)cc3)C1)C2=O	43	8	38	0.6	-6	0.6
Cc1cccc(NC(=O)c2c(O)c3cccc4c3n(c2=O)CC4)c1	/	11	/	/	-11	/
COc1cc(/C=N/NC(=O)c2nc(C)cc(C)n2)ccc1O	5	10	8	0.9	-10	0.9
